Test results reported in PubChem BioAssay (NCATS).
Inconclusive results are not listed. Active and inactive are the calls of the source. Calls come from the whole dose curve; as a rule, active = well fitted curve in the direction sought with a large enough effect; inconclusive = small, poorly fitted or top-dose-only effect, or another doubt; inactive = no such curve, though single readings can be large; an effect the other way counts as inactive or inconclusive.

Target: Lysine-specific demethylase 5B (Homo sapiens) (UniProt Q9UGL1)
Test: Optimization screen for KDM5B Histone Demethylases FDH coupled qHTS against the LOPAC library (AID 1347166); note: 0% is about no effect
Details: KDM5B demethylation, FDH-coupled NADH fluorescence (FDH is formaldehyde dehydrogenase); series mostly up to 57.5 µM; activity, negative = inhibition: at the top concentration
How it was run: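 KDM5BDeltaAP (200nM final) preincubated 10 min with compound, then 12.5uM H3K4Me3, 25uM a-ketoglutarate, ascorbate, Fe(II), NAD+ and FDH added; 50mM HEPES pH 7.5, 0.01% Tween-20. NADH fluorescence (340/450 nm) change over 30 min, room temperature.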

Sequence of Lysine-specific demethylase 5B (Homo sapiens) (Q9UGL1 whole entry, looked up): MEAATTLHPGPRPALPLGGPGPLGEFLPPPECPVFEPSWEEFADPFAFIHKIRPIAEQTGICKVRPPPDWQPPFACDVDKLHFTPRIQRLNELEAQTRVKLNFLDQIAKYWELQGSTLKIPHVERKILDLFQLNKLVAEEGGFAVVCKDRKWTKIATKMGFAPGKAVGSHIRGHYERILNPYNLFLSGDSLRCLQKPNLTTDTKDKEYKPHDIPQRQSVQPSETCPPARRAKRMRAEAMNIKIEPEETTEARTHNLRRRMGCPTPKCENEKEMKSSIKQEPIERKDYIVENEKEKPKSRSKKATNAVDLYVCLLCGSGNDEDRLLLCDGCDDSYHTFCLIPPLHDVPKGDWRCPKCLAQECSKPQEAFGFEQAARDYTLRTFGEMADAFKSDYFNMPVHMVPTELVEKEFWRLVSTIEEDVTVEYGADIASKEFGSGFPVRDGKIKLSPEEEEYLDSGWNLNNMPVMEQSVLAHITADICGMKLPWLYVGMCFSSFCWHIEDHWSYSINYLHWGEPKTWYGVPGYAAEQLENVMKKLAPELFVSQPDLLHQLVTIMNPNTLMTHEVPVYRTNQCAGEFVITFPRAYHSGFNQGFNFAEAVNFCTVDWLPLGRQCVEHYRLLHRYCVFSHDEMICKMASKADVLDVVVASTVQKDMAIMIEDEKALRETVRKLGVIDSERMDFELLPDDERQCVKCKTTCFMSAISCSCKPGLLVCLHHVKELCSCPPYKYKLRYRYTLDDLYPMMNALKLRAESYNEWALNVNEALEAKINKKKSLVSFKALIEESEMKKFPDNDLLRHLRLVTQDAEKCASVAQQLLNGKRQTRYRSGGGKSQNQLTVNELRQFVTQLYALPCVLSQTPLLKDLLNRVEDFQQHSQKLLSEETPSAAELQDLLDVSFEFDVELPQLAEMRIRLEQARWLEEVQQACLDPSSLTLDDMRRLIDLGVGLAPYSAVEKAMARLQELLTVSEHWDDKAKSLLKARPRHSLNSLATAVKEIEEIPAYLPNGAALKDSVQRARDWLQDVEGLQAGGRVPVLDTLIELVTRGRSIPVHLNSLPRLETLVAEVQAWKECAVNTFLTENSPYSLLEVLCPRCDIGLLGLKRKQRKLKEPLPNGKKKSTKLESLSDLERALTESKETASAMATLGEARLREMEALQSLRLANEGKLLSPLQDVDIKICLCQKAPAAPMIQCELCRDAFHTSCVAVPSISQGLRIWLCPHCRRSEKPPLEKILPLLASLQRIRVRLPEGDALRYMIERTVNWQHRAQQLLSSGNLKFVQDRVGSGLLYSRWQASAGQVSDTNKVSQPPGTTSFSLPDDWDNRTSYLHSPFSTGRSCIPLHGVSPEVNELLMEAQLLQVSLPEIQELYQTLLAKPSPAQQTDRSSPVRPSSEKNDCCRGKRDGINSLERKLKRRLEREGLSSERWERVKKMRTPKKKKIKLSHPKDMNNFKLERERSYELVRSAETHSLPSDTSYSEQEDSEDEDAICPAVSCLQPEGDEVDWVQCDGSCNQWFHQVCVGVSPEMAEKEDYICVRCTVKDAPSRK

Row | Compound | activity, negative = inhibition
1 | C[C@@H]1O[C@H](C[N+](C)(C)C)C[C@H]1O | -9.81% (inactive)
2 | NCCc1c[nH]c2ccccc12 | -14% (inactive)
3 | NC(=NCCC[C@H](N)C(=O)O)N[N+](=O)[O-] | -2.63% (inactive)
4 | NC(CCP(=O)(O)O)C(=O)O (centres undefined) | -6.67% (inactive)
5 | CCCN(CCC)C1CCc2ccc(O)cc2C1 (centres undefined) | -5.57% (inactive)
6 | NC(=O)CN1CC(O)CC1=O (centres undefined) | -6.36% (inactive)
7 | CC(Cc1ccc(O)cc1)NCC(O)c1cc(O)cc(O)c1 (centres undefined) | -8.76% (inactive)
8 | C[C@]12CCC3C(CC[C@H]4C[C@H](O)CC[C@]34C)C1CC[C@@H]2C(=O)CO (some centres undefined) | -1.14% (inactive)
9 | S=C(NC1CCCCC1)N1CCC(c2cnc[nH]2)CC1 | -5.95% (inactive)
10 | CN[C@@H]1C[C@@H](c2ccc(Cl)c(Cl)c2)c2ccccc21 | -10.2% (inactive)
11 | CC[C@@H](C(N)=O)N1CCCC1=O | -1.49% (inactive)
12 | CCCCc1ccc(C(=O)O)nc1 | -11.1% (inactive)
13 | COc1cc(C(O)CN)ccc1O (centres undefined) | -3.81% (inactive)
14 | Cc1c(C(=O)c2cccc3ccccc23)c2cccc3c2n1[C@H](CN1CCOCC1)CO3 | -15.1% (inactive)
15 | CC(=O)[C@H]1CCC2C3CC[C@H]4C[C@H](O)CC[C@]4(C)C3CC[C@@]21C (some centres undefined) | -2.53% (inactive)
16 | CS(=N)(=O)CC[C@H](N)C(=O)O (some centres undefined) | -5.65% (inactive)
17 | NCCc1c[nH]c2ccc(O)cc12 | -13.6% (inactive)
18 | CC(=O)NCCc1c[nH]c2ccccc12 | -14.1% (inactive)
19 | C=CCN1CC[C@]23CCCCC2[C@H]1Cc1ccc(O)cc13 (some centres undefined) | -18% (inactive)
20 | O=C(O)Cc1cnc[nH]1 | -2.96% (inactive)
21 | C[C@]12N[C@H](Cc3ccccc31)c1ccccc12 | -4.12% (inactive)
22 | O=C(O)[C@@H]1CCN1 | -3.84% (inactive)
23 | O=C(N[C@H]1CN2CCC1CC2)c1ccc(Cl)cc1 | 0.478% (inactive)
24 | CN1C2CCC1CC(OC(=O)c1cc(Cl)cc(Cl)c1)C2 (centres undefined) | -3.11% (inactive)

Test system: not listed separately
Test: Vero cells viability qHTS for Zika virus inhibitors (AID 1347167); note: % is set by controls: 0 for no effect and ±100 for the full control effect
Details: cytotoxicity counter-screen (Zika); series mostly up to 45.9 µM; activity change, negative = cytotoxicity: at the top concentration
How it was run: (§1)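 Compounds were tested in concentration series on cells grown in DMEM containing 4% FBS. After 24 to 48 hours, cellular ATP was measured by luminescence with CellTiter Glo.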

Row | Compound | activity change, negative = cytotoxicity
25 | CC(C)Oc1cccnc1N(C)C1CCN(Cc2ccccc2)CC1 | -1.21% (inactive)
26 | CC(=O)N(C)c1cccc(-c2ccnc3c(C(=O)c4cccs4)cnn23)c1 | -5.1% (inactive)
27 | C=CCN1CC[C@]23CCCCC2[C@H]1Cc1ccc(O)cc13 (some centres undefined) | -5.2% (inactive)

Test system: not listed separately
Test: HepG2 cells viability qHTS for Zika virus inhibitors (AID 1347168); note: % is set by controls: 0 for no effect and ±100 for the full control effect
Details: Zika counter-screen; series mostly up to 45.9 µM; activity change, negative = cytotoxicity: at the top concentration
How it was run: as §1

Row | Compound | activity change, negative = cytotoxicity
28 | CC(C)Oc1cccnc1N(C)C1CCN(Cc2ccccc2)CC1 | -6.13% (inactive)
29 | CC(=O)N(C)c1cccc(-c2ccnc3c(C(=O)c4cccs4)cnn23)c1 | 0.81% (inactive)
30 | C=CCN1CC[C@]23CCCCC2[C@H]1Cc1ccc(O)cc13 (some centres undefined) | -1.72% (inactive)

Test system: not listed separately
Test: Tertiary RLuc qRT-PCR qHTS assay for Zika virus inhibitors (AID 1347169); note: top concentration of the series differs between compounds; % is set by controls: 0 for no effect and ±100 for the full control effect; nearly all actives have a fitted effect of over 55% in size
Details: infected Vero cells, reporter luminescence, 48-72 h; series mostly up to 45.9 µM; activity change, negative = inhibition: at the top concentration
How it was run: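 Vero cells (1,000 per well) plated overnight at 37 degrees C, treated with compound in DMSO, then infected with recombinant ZIKV-RLuc (Cambodian) at MOI 1-2 for 48-72 hrs. Live-cell Renilla luciferase substrate added; luminescence read after 1-1.5 hrs.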

Row | Compound | activity change, negative = inhibition
31 | Nc1c(Cl)c(Cl)c(Cl)c(Cl)c1Cl | 37.1% [at 26.6 µM] (inactive)
32 | CC(C)Oc1cccnc1N(C)C1CCN(Cc2ccccc2)CC1 | -16.5% (inactive)
33 | O=[N+]([O-])c1c(Cl)c(Cl)cc(Cl)c1Cl | 77.7% [at 3.57 µM] (inactive)
34 | C=CCN1CC[C@]23CCCCC2[C@H]1Cc1ccc(O)cc13 (some centres undefined) | -36% (inactive)
